Bioassay records (PubChem BioAssay)
The list is not random: actives were taken first. Their share in the collection is about 1.5%.
pAkt inh = HTS Assay for Inhibitors of Akt Phophorylation: Primary Screen | 360,000 compounds, 0.32% hits | Neuro2A IGF-stimulated pAkt S473 HTRF, 20 min; stronger effect = lower value | activity change, % for hits at 50 µM; in the data active = activity change below about -80%; inconclusive = mostly about -51% to -80%
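Neuro2A cells in DMEM with 0.5% FBS, overnight at 37 deg C, given compound at single 50 µM final, then IGF (6 nM final) for 20 min at 37 deg C. Lysed; phospho-Akt Ser473 by HTRF after 24 h, 665/615 ratio.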
PINK1 modulator = A Quantitative High throughput Screen to Identify Chemical Modulators of PINK1 Expression; PINK1 immunofluorescence, high-content cytometry, 24 h; Potency, µM (titrated, usually from 76.6 µM), hits mostly activators; 410,000 compounds, 0.2% hits; active = well fitted activation curve with a large enough effect; inconclusive = small, poorly fitted or top-dose-only effect; cell line not stated here; also: nearly all actives have a fitted effect of over 65% in size
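Fluorescence from anti-PINK1 antibody, together with nuclear and cell stains, was scanned on a laser-scanning cytometer. Before staining, stable-line cells were incubated 24 hours with compounds at 5 concentrations; primary antibody 12 h at 10 degrees C.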
TCR activator = Activators of T cell receptors: qHTS campaign. AID 504894, 2011. 330,000 tested, under 10 active. Potency, µM (series often up to 9.22 µM), usual class: activators. primary human leukocytes, anti-CD3, IL-2 HTRF, 48 h
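TCR engagement came from a-CD3 beads alone, with compounds added to primary human leukocytes for 48 hr. Secreted IL-2 bridged europium cryptate- and d2-labelled anti-IL-2 antibodies, giving FRET emission at 665nm after 320nm excitation.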
BRCA1 expr act = qHTS Assay to Identify Small Molecule Activators of BRCA1 Expression. AID 624202, 2012. Potency, µM (highest dose often 46.1 µM), usual class: activators. MCF7-BRCA1-FFLuc reporter, luminescence, 48 h; response scale: scaled: vehicle 0%, 10 µM genistein 100%. 380,000 compounds, 1.1% hits; also: nearly all actives have a fitted effect of over 80% in size
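48 h compound treatment of MCF7-BRCA1-FFLuc cells (phenol-red free MEM, 37 °C), then 15 min with luciferase substrate and luminescence imaging.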
Hits are given with their value; – = inactive; ? = inconclusive; · = no result given; [ ] = remark or other dose. Unless noted, calls follow the shape of the dose curve; as a rule, active = well fitted curve in the direction sought with a large enough effect; inconclusive = small, poorly fitted or top-dose-only effect, or another doubt; inactive = no such curve, though single readings can be large; an effect the other way counts as inactive or inconclusive.

SMILES | pAkt inh | PINK1 modulator | TCR activator | BRCA1 expr act
CCOC(=O)c1sc(NC(=O)c2cc(-c3ccc(C)cc3)nc3ccccc23)c(C#N)c1C | – | ? | – | –
O=C(Nc1sc2c(c1C(=O)O)CCCC2)c1cccc(Cl)c1 | – | – | – | 11µM
COc1cccc(-c2nc3cc4c(cc3cc2CN(C(=O)c2csc(C)n2)C2CC2)CCC4)c1OC | · | – | · | ·
Cc1ccc2c(c1)CN(CCC(=O)NCc1cc(C)n(C)n1)CC(C)O2 (centres undefined) | · | – | · | ·
Cn1c(NC(=O)c2cccs2)cc(=O)n(C)c1=O | – | – | – | –
CCCNC(=O)C1CCC(Cn2c(=O)c3sccc3n(CC(=O)NCc3ccccc3)c2=O)CC1 (centres undefined) | · | – | · | ·
C/C(=N\Nc1nncc2ccccc12)c1ccc(O)cc1 | – | – | – | ?
COCCn1c(=O)c(-c2cccs2)nc2cnc(Oc3cccc(Cl)c3)nc21 | · | – | · | ·
COc1ccccc1OCC(=O)Nc1sc2c(c1C(N)=O)CCC2 | – | – | · | 5µM
CCOC(=O)c1snc(C(=O)NC2CCCCC2)c1N | – | – | – | 7.1µM
CC(C)(C)C(=O)Nc1nc2c(s1)CN(Cc1ccccc1)CC2 | – | – | – | 8.91µM
CCN(CC)c1ccc2cc(-c3nc(-c4ccccc4)no3)c(=O)oc2c1 | · | – | · | ·
COc1cccc(-n2nc3c(-n4ncc(C#N)c4N)nnc(C)c3c2C)c1 | -123% | – | – | –
Fc1cc(Br)ccc1COc1ccc(-c2nnco2)cc1 | – | – | – | 6.31µM
CCCCC(=O)N1CCCC(c2nc3c(nnn3Cc3cc(C)ccc3C)c(=O)[nH]2)C1 (centres undefined) | -118% | – | · | –
N/C(=N\O)c1ccc(N2CCN(c3ncccc3C(F)(F)F)CC2)nc1 | – | – | – | 3.5µM
CC(C)c1ccc(NC(=O)C2CC3CCC2C3)cc1 (centres undefined) | – | – | – | 6.3µM
Cn1ccc(C(=O)NCC2CCC3(CCN(Cc4cc(F)cc(F)c4)CC3)O2)n1 (centres undefined) | · | – | · | ·
Cc1ccc(NC(=O)c2cccs2)cc1 | – | – | – | 2.2µM
N#Cc1c(Cl)nsc1NC(=O)c1ccccc1 | – | 13µM | – | –
Cc1ccc(-c2cnn(-c3cccc([N+](=O)[O-])c3)c2N)cc1 | – | – | – | 5.62µM
CCC(C)c1ccc(NC(=O)C2CC3CCC2C3)cc1 (centres undefined) | – | – | – | 7.1µM
COc1cc2c(cc1NC(=O)Cc1ccc(C)cc1)oc1ccccc12 | – | – | – | 7.94µM
COc1ccc(/C=N/NC(=O)c2ccc(Br)cc2)cc1Cn1cc(Cl)cn1 | – | – | – | –
O=C(Cn1nnc(-c2ccccc2)n1)Nc1ccc2c(c1)OCO2 | – | – | – | –
SMILES | pAkt inh | PINK1 modulator | TCR activator | BRCA1 expr act
O=C(Nc1nccs1)c1cc(S(=O)(=O)N2CCOCC2)ccc1Cl | – | – | – | –
CC(NC(=O)c1ccc(S(=O)(=O)N(C)C)cc1)c1ccccc1 (centres undefined) | -89.6% | – | – | –
O=S(=O)(Nc1cc(Cl)ccc1-n1cncn1)c1cc(Br)ccc1Br | – | 16µM | – | –
Fc1cccc(CSc2ccc(-c3ccc4c(c3)OCO4)nn2)c1 | – | – | – | –
Cn1c(COc2ccccc2)nc2ccccc21 | – | – | – | 10µM
COC(=O)c1ccc(C(=O)N2CCc3c(C(=O)NC(C)c4ccco4)c(OC)cc(=O)n3CC2)cc1 (centres undefined) | · | – | · | ·
Cc1cc(S(=O)(=O)NCc2nc(N3CCCC3)c3cc(Cl)ccc3n2)c(C)s1 | · | – | · | ·
Cc1nn(-c2ccc(N3CCCCC3)nn2)c(C)c1CCC(=O)Nc1ccc(F)c(F)c1 | – | – | – | 2.24µM
COC(=O)c1ccc(CN2CCOc3ccc(CN4CCC(O)(c5cccnc5)CC4)cc3C2)cc1 | · | – | · | ·
CCN(CC)S(=O)(=O)c1ccc(Cl)c(C(=O)NC2CCN(Cc3ccccc3)CC2)c1 | – | – | – | –
CCNc1ncc2nc(CCc3ccccc3)c(=O)n(C)c2n1 | · | – | · | ·
Cc1ccc(-n2ncc(C#N)c2N)cc1 | – | – | – | –
COc1ccc(N=Cc2c(O)c3ccccc3n2C(C)=O)cc1 | – | 25µM | – | –
O=C(CN1CCCC1)Nc1ccc(NC(=O)Nc2ccccc2Cl)cc1 | – | – | – | 11.2µM
CNC(=S)Nc1cccc2[nH]ncc12 | · | · | – | –[1.84 µM]
O=S(=O)(c1ccccc1)N1CCN(c2cc(-c3ccccc3)nc3ncnn23)CC1 | -88% | – | · | –
O=C(Nc1ccc2c(c1)nc1n2CCN(Cc2ccccc2)C1)NC1CCCCC1 | -90% | 10µM | · | –
Cc1ccc(CN2CCC(CNC(=O)Nc3cccc(C)c3C)C2)cc1 (centres undefined) | · | – | · | –
O=C1CCCC/C1=C/Nc1ccc(S(=O)(=O)Nc2ncccn2)cc1 | -120.0% | – | – | –
O=C(Nc1ccc(Br)cc1)c1cccc(S(=O)(=O)Nc2cnc3ccccc3c2)c1 | – | ? | – | –
O=C(/C=C/c1ccccc1Cl)NCc1cccs1 | – | – | – | 3.98µM
c1ccc(-c2cnnc(SCc3cn4cccnc4n3)n2)cc1 | -112% | – | – | –
Cc1cccc(C)c1NC(=O)CNC(=O)Cc1c[nH]c2ccccc12 | – | – | – | –
CNC(=O)C1CCC(=O)N1Cc1ccc(C)cc1 (centres undefined) | · | – | – | –
COc1ccc(CNC(=O)C2CCN(C(=O)N3CCOc4ccc(Cl)cc43)CC2)cc1 | · | – | · | ·
SMILES | pAkt inh | PINK1 modulator | TCR activator | BRCA1 expr act
COC(=O)C1=C(C)NC(=O)/C1=C\c1cc(C)n(-c2ccccc2)c1C | – | ? | – | 7.08µM
S=c1[nH]nc(COc2ccccc2)n1C1CCCCC1 | -100.6% | – | – | –
CCOc1ccc2nc(SCC(=O)N(C)C)[nH]c2c1 | – | – | – | 10µM
Cn1c(=O)c2c(nc(N3CCOCC3)n2CC(=O)C23CC4CC(CC(C4)C2)C3)n(C)c1=O | – | – | – | –
O=C1CC2C(CCC23OCCO3)c2ccc3ccccc3c21 (centres undefined) | – | – | – | 10µM
Cc1ccc(SCc2nc3ccccc3[nH]2)cc1 | – | – | – | 3.55µM
CCOc1cc(C2C(C#N)=C(N)SC(N)=C2C#N)ccc1OCCN1CCOCC1 | – | – | – | –
O=C(Nc1nc(-c2ccccc2)cs1)NC1CCCCC1 | – | – | – | –
Cc1cc(/C=C(\C#N)C(=O)Nc2ccccc2)c(C)n1-c1ccc(F)cc1 | · | – | · | –
Cc1oc(-c2ccccc2NC(=O)c2ccccc2)nc1CNC(=O)c1cccc(-n2cccn2)c1 | · | – | · | ·
COc1ccc(-c2noc(-c3ccoc3C)n2)cc1OC | – | – | – | 4.5µM
O=C(Nc1ccc(Cl)c(Cl)c1)Nc1ccc(Br)cc1F | – | ? | – | –
COc1ccc(NC(=O)c2cccc(S(=O)(=O)Nc3ccc(Br)cc3)c2)cn1 | – | 14µM | – | –
Cc1cc2c(cc1C)NC(=O)CC(c1ccccc1)=N2 | – | – | – | 3.2µM
C/C(=N\NC(=O)CN1CCOCC1)C(C)(C)C | – | 10µM | · | –
COc1ccccc1CC(=O)NO | · | – | · | –
Cc1ccc(CN2C(=O)CCC2C(=O)NC(C)C)cc1 (centres undefined) | -118% | – | – | –
O=c1c(-c2ccccc2)nc2cnc(Nc3ccccc3)nc2n1C[C@H]1CCCO1 | · | – | · | ·
